# Results taken from PubChem BioAssay (NCI).
# This is part of a sample that, as a whole, favours compounds with a hit. Of some 83,000 tested, about 20% had one in any assay.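 For each line, cells grew in 96-well plates with the test compound present at a single concentration for 48 hours.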 Values without a mark were called inactive. Activity calls are given as the source filed them.
# System: CAKI-1 renal
# Assay: NCI-60 one-dose screen, 48 h (100 = growth as untreated, 0 = no growth, -100 = all killed)
# Settings: 10 µM unless noted
# Method: Growth inhibition of the CAKI-1 human tumor cell line is measured as a screen for anti-cancer activity. Cells are grown in 96 well plates and exposed to the test compound for 48 hours. Compounds are tested at a single concentration, which is 10^-5 M for most compounds. The reported endpoint is percent growth (GI% or GIPRCNT), where numbers from 0 - 100% represent growth inhibition, and numbers from -100% - 0 represent cell death. For example, a value of 40 represents 60% growth inhibition. A value of 0 means no net growth occurred over the course of the experiment. A value of -40 indicates 40% of cells at the beginning of the experiment died by the end of the experiment. A value of -100 means all cells are dead at the end of the experiment.
# NCI-60 Human Tumor Cell Lines Screen was performed using the standard one-dose NCI protocol, which is described in more detail at https://dtp.cancer.gov/discovery_development/nci-60/default.htm.
# Compounds with GIPRCNT values below 10 were considered active. Activity score was based on GIPRCNT using the following formula: […]
# Score is 0 for GIPRCNT values of 100 or above, 50 for GIPRCNT values of 0, and 100 for GIPRCNT values of -100.
row,Structure (SMILES),growth
1,Cc1nc(Cl)cc(N(c2cc(Cl)nc(C)n2)c2ncc(C(=O)Nc3c(C)cccc3Cl)s2)n1,4% (active)
2,CCCc1cc2cc(-n3nc(C)c4c3CC(C)(C)CC4=O)cc(NC3CCSCC3)c2c(=O)[nH]1,68.8%
3,C=C(C)[C@@H]1CC[C@]2(C(=O)NCCCN)CC[C@]3(C)[C@H](CC[C@@H]4[C@@]5(C)CC[C@H](O)C(C)(C)[C@@H]5CC[C@]43C)[C@@H]12,-54.5% [100 µM] (active)
4,O=C(N/N=C1\c2ccccc2-c2cccc(C(=O)O)c21)c1ccc(O)cc1,86.9%
5,CCOC(=O)c1cc(C#N)n2ncc3ccccc3c12,86.5%
6,C#C[C@]1(O)CC[C@H]2[C@@H]3CC=C4c5nc(Nc6ccc(OC)cc6OC)sc5CC[C@]4(C)[C@H]3CC[C@@]21C,26.4%
7,COC(=O)C(=Cc1ccccc1[N+](=O)[O-])C(=O)OC,31.2%
8,CN(C)CCCNc1nc(-c2cccc(C(Cl)(Cl)Cl)c2)nc(C(Cl)(Cl)Cl)n1,98.2%
9,COc1ccc2nc3cc(Cl)ccc3c(Nc3ccc(O)cc3)c2c1,71.5%
10,CC(C)(C)c1cc(C(=O)Nc2cc3ccccc3cc2C(=O)NCCN)cc(C(C)(C)C)c1,-84.4% (active)
11,O=[N+]([O-])c1cc(CCl)ccc1OCCBr,92%
12,CC(C)C1=NOC(=O)C1=Cc1cn(-c2ccccc2)nc1-c1ccc(Cl)cc1,65.8%
13,CCOC(=O)c1c[nH]n2c(=S)ncnc12,102%
14,c1nc(N2CCOCC2)c2[nH]ccc2n1,103%
15,COc1ccc(C=C2c3ccccc3-c3ccccc32)cc1,49%
16,COc1ccc(/C=C(/C2=NCCN2)n2ccc3ccccc32)cc1,69.7%
17,Nc1cc(C(=O)O)[nH]c(=S)n1,94.9%
18,CC(C)=CCC[C@](C)(O)[C@H]1CC[C@]2(C)[C@@H]1CC[C@@H]1[C@@]3(C)CC/C(=N/O)C(C)(C)[C@@H]3CC[C@]12C,-58.4% [100 µM] (active)
19,O=c1cc(-c2ccccc2)oc2c(O)c(O)ccc12,37.4%
20,CC(C)OC(=O)Nc1cc(F)c(F)cc1F,97.1%

row,Structure (SMILES),growth
1,CC1Cc2c(Cl)ncnc2N(C)c2ccc(O)cc21 (stereo not given),89.2%
2,O=C(Nc1ccc(CN2CCOCC2)c(C(F)(F)F)c1)c1nc2ccc3[nH]ncc3c2c2c1CCCC2,80.9%
3,CC(C)(C)c1cc(C(=O)Nc2ccccc2C(=O)NCCN)cc(C(C)(C)C)c1,45.4%
4,CC(=O)OC[C@]12CC[C@@H](C(=O)CBr)[C@@H]1[C@H]1CC[C@@H]3[C@@]4(C)CCCNC(C)(C)[C@@H]4CC[C@@]3(C)[C@]1(C)CC2,-96.1% [100 µM] (active)
5,COc1cc2c(=O)[nH]c3cc([N+](=O)[O-])ccc3c2cc1[N+](=O)[O-],45.7%
6,CC(=O)OC[C@]12CC[C@@H]([C@@H](C)C(N)=O)[C@@H]1[C@H]1CC[C@@H]3[C@@]4(C)CC[C@H](OC(C)=O)C(C)(C)[C@@H]4CC[C@@]3(C)[C@]1(C)CC2,-45.8% [100 µM] (active)
7,O=C(NNc1ccc(-c2ccccc2)nn1)c1ccc(F)cc1,61.8%
8,O=C1Nc2ccccc2/C1=C/C(=O)c1ccc(N2CCCC2)cc1,18.1%
9,CC1(C)CC[C@]2(C(=O)O)CC[C@]3(C)C(=CC[C@@H]4[C@@]5(C)C/C(=C/c6cccnc6)[C@H](O)C(C)(C)[C@@H]5CC[C@]43C)[C@@H]2C1,5.69% [100 µM] (active)
10,CCN(CC)c1ccc2cc(C(Nc3ccc(Cl)cc3)c3nnnn3C(C)(C)C)c(=O)oc2c1 (stereo not given),73.1%
11,O=[N+]([O-])c1cccc(/C=C/c2ccc3ccccc3n2)c1,78.3%
12,CN(C)C(=S)Sc1ccc([N+](=O)[O-])cc1[N+](=O)[O-],4.43% (active)
13,COc1ccc2c(c1)c(-c1noc(C(=O)c3cn(C)c4ncc(Br)cc34)n1)cn2C,68.9%
14,O=S(=O)(NCCNc1nccc(-c2c(-c3cccc(F)c3)nc3occn23)n1)c1ccc(C(F)(F)F)cc1,68.9%
15,C[C@H]1[C@H](C)CC[C@]2(C(=O)O)CC[C@]3(C)C(=CC[C@@H]4[C@@]5(C)C/C(=C/c6ccco6)C(=O)C(C)(C)[C@@H]5CC[C@]43C)[C@H]12,-74.6% [100 µM] (active)
16,COc1ccc2c(c1)C(C)Cc1c(ncnc1-n1cnc3ccccc31)N2C (stereo not given),27.6%
17,C[C@@H]1C[C@H]2C(=O)O[C@@H](C)[C@H](NC(=O)[C@H](Cc3cc(F)cc(F)c3)NC(=O)Nc3ccc(C4CC4)cc3F)C(=O)N3CCC[C@H]3C(=O)N3CCCC[C@H]3C(=O)N[C@@H](C)C(=O)N2C1,8.8% (active)
18,COc1ccc(C2CC(c3cc(OC)c(OC)c(OC)c3)=NN2C(C)=O)cc1OCC(=O)Nc1nc2ccc(C(F)(F)F)cc2s1 (stereo not given),57.9%
19,Cn1cc(-c2nnc(-c3cn(C)c4ncc(Br)cc34)o2)c2ccccc21,45%
20,CC(C)C1=NOC(=O)C1=Cc1cn(-c2ccccc2)nc1-c1ccc(Br)cc1,62.9%
